Among the data in PubChem BioAssay (EPA / NIEHS) are AC50 and outcome values, retold here.

Experiment [1] has as its system Thyroperoxidase (TPO), gene 54314. Briefly: CCTE_Simmons_AUR_rTPO: CCTE's Amplex UltraRed Assay for Thyroperoxidase (TPO) Inhibition, Simmons Lab (AID 2283662).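 Further: potency for loss of signal meaning inhibition of peroxidase activity.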 Put shortly: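 Rat thyroid microsomal TPO + 25 uM AUR in 200 mM K phosphate; cpd 5 nM–87.5 uM [final], 8 conc, 0.5% DMSO; 300 uM H2O2 starts rxn; 37C dark 30 min; endpoint FI 544/590 nm; n=3.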
Experiment [2] can be described thus: Tanguay_ZF_120hpf_TR_legacy: (Legacy) Oregon State University Tanguay Lab 120 Hour Post-fertilization zebrafish Assay for Touch Response (AID 2283667). Put shortly: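 5D WT embryos; static exposure to 120 hpf, 28C, sealed/dark; DMSO 0.64% v/v final. TR scored present/absent; dead embryos excluded. Pos ctrl 5uM trimethyltin chloride.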
Experiment [3] can be described thus: CCTE_Padilla_ZF_144hpf_TERATOSCORE: (Legacy) CCTE's 144 Hour Post-fertilization zebrafish Assay Teratoscore, Padilla Lab (AID 2283679; active means hit-call score of the fitted dose curve at least 0.9, where 1 is the maximum; inactive means score below 0.9;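 on AC50: zebrafish embryos with chorions exposed by immersion from 6-8 hpf to 5 dpf with daily renewal; teratogenicity score from eye scoring of death hatching and malformations at 144 hpf; higher score means more developmental defects relative to DMSO baseline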). An outline of the steps:
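Larvae scored by eye at 144 hpf for death, hatching and malformations after a day in clean Hanks'. Before that, daily-renewed exposure at 80 uM (0.4% DMSO, 26C) from roughly 6-8 hpf through 5 dpf, 4 embryos per chemical.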

Experiment [4] can be described thus: STM_H9_CystineISnorm_perc: Stemina devTOX quickPredict H9 human embryonic stem cell (hESC)-based Assay for Cystine (CYSS) Metabolite Biomarker, Normalized (AID 2283713; active means hit-call score of the fitted dose curve at least 0.9, where 1 is the maximum; inactive means score below 0.9). An outline of the steps:
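Undifferentiated H9 hESCs were exposed to compound for 72h, with medium and compound replaced every 24h. Final-24h conditioned medium was deproteinized and analyzed by UPLC-HRMS. Cystine EIC area was normalized to spiked C13 standard and 0.1% DMSO median.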

Experiment [5] can be described thus: STM_H9_OrnCyssISnorm_ratio: Stemina devTOX quickPredict H9 human embryonic stem cell (hESC)-based Assay for Ornithine (ORN):Cystine (CYSS) Ratio (AID 2283714). Put shortly: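 Steps: H9 hESCs in pluripotent state dosed 72h, medium plus compound renewed every 24h; conditioned medium from the final 24h deproteinized in 40% acetonitrile; ORN and CYSS quantified by UPLC-HRMS with C13 spike-ins; ratio relative to vehicle.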

Experiment [6] is described as follows: CEETOX_H295R_MTT_cell_viability: Viability Assessment in the CeeTox HT-H295R MTT Assay (AID 2283718; active means hit-call score of the fitted dose curve at least 0.9, where 1 is the maximum; inactive means score below 0.9;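 on AC50: curve fitted both ways so AC50 may mark viability loss or gain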). Put shortly:
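MTT reduction (0.5 mg/ml, 4 h at 37 C; absorbance at 570 and 650 nm) gave viability as background-corrected percent change versus controls. H295R cells had 48 h forskolin (10 uM) prestimulation, then 48 h chemical exposure at 0.1% DMSO.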

The nature of experiment [7]: Tanguay_ZF_120hpf_ActivityScore_legacy: (Legacy) Oregon State University Tanguay Lab 120 Hour Post-fertilization zebrafish Assay Score for Activity (AID 2283742).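 On AC50: dechorionated Tropical 5D wild-type zebrafish embryos held singly per well; static exposure from 6 hpf until 120 hpf at 28 °C.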 Put shortly:
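Embryos are staged, enzymatically dechorionated at 4 hpf, placed individually at 6 hpf, then held in test chemical (0.64% DMSO) at 28C until 120 hpf. Mortality and malformations are scored by brightfield, with non-mortality endpoints skipped for dead embryos.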

The nature of experiment [8]: CCTE_Simmons_CellTiterGLO_HEK293T: Viability Assessment in CCTE's Assays for Thyroperoxidase (TPO) Inhibition, Simmons Lab (AID 2283665).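 On AC50: cells exposed to compound for 24 h before readout; actives reduce ATP signal below DMSO vehicle meaning cytotoxicity.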 Put shortly:
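HEK293T cells in DMEM with 1% FBS were dosed with 8 concentrations (5 nM–87.5 uM final, 0.5% DMSO) for 24 hr at 37C; ATP content was read by CellTiter-Glo luminescence, loss-of-signal versus DMSO, three biological replicates.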
Background: Cellular ATP, detected with luciferase, serves as a proxy for viable cell number.

Read-out in experiment [9]: matrix metalloproteinase-1 (MMP1), MMP1 (gene 4312)
The experiment is described as follows: LTEA_HepaRG_MMP1: Life Technologies and Expression Analysis (LTEA) Assay for matrix metalloproteinase-1 (MMP1) using HepaRG (AID 2283658; active means hit-call score of the fitted dose curve at least 0.9, where 1 is the maximum; inactive means score below 0.9). The following applies: mRNA level, 48 h; actives raise or lower the signal. An outline of the steps: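 In this screen, human liver HepaRG cultures receive each chemical in duplicate for 48 h (top 100 uM, 0.5% DMSO). MMP1 expression is then quantified by TaqMan qRT-PCR with ACTB/GAPDH/POLR2A normalization.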

Read-out in experiment [10]: Cytochrome P450 (CYP24A1_1), CYP24A1 (gene 1591)
The experiment is described as follows: LTEA_HepaRG_CYP24A1_1: Life Technologies and Expression Analysis (LTEA) Assay for Cytochrome P450 (CYP24A1_1) using HepaRG (AID 2283671; active means hit-call score of the fitted dose curve at least 0.9, where 1 is the maximum; inactive means score below 0.9). Particulars: mRNA level, 48 h; actives raise or lower the signal. An outline of the steps: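 In this test, gene induction or suppression of CYP24A1 in human HepaRG liver cells is measured by qRT-PCR after 48 h chemical treatment (eight concentrations, maximum 100 uM). Values are fitted bidirectionally relative to DMSO.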

Where “and” joins values, the source holds several entries; their conditions need not be identical. Equal values may be shown once. Inconclusive results are not listed. Calls of active or inactive are those of the source. How the source made its calls, unless noted: active means hit-call score of the fitted dose curve at least 0.9, where 1 is the maximum; inconclusive means response in the unintended direction; inactive means score below 0.9.

In general, AC50 refers to the midpoint of the concentration-response curve, whichever way the signal moves. With `CC1=C(/C=C/C(C)=C/C=C/C(C)=C/C(=O)O)C(C)(C)CCC1`, the AC50 was 25 µM (active) in experiment [1]; 0.0914 µM (active) in [2]; 0.0081 µM (active) in [3]; 8.44 nM (active) in experiment [4]; 5.32 nM (active) in [5]; 1.21 µM (active) in experiment [6]. The concentration at half-maximal activity (AC50) in experiment [7] was 0.34 µM (active).

With `O=C(O)c1ccccc1C(c1ccc(O)cc1)c1ccc(O)cc1`, the AC50 in experiment [1] was 4.26 µM (active). For the same compound, the result in [8], in experiment [3], in [6] and in [7] was inactive.

With `CC#C[C@]1(O)CC[C@H]2[C@@H]3CCC4=CC(=O)CCC4=C3[C@@H](c3ccc(N(C)C)cc3)C[C@@]21C`, the AC50 in experiment [1] is 4.74 µM (active); in experiment [8], 17.7 µM (active); in experiment [3], 14.5 µM (active); in experiment [6] it was 13.4 µM (active); in experiment [7] it was 27.9 µM (active).

For `Oc1cc2ccccc2c2ccccc12`, the half-maximal activity concentration (AC50) in experiment [1] is 1.72 µM (active); in experiment [8], 1.4 µM (active); in [2], 38.8 µM (active); in [3] it was 4.98 µM (active); in experiment [7], 31.4 µM (active).

Turning to `CCCCCCCCCCCCc1ccccc1S(=O)(=O)O`, the AC50 was 37.3 µM (active) in experiment [1], 33.9 µM (active) in [8] and 3.26 µM (active) in experiment [3]. In addition, the outcome in experiment [2], in experiment [4] and in experiment [7] was inactive.

Take `ClC1=C(Cl)C(Cl)(Cl)C(Cl)=C1Cl`: the compound was called inactive in experiment [9], in experiment [10] and in experiment [7]. For the same compound, in experiment [3], the AC50 is 4.87 µM (active).

Turning to `CCN(CC)CCNc1ccc(CNC=O)c2sc3ccc(OC)cc3c(=O)c12`, the AC50 is 24.9 µM (active) in [1]; 22.1 µM (active) in experiment [8]; 57.8 µM (active) in experiment [3]; 2530 nM (active) in experiment [4]; 5780 nM (active) in experiment [5]. Moreover, the compound was classed as inactive in experiment [2] and in experiment [7].

For the compound `CCC(=C(c1ccc(O)cc1)c1ccc(OCCN(C)C)cc1)c1ccccc1`, the AC50 was 9.22 µM (active) and 8.64 µM (active) in experiment [1]; 8.78 µM (active) and 3.78 µM (active) in experiment [8]; 7.87 µM (active) in [3]. Moreover, the call in experiment [6] and in experiment [7] was inactive.
